Screening data from PubChem BioAssay.
Compounds with a hit are over-represented: about 21% of the library has one in this group of screens.
CHX counter: counter-screen for Shiga toxin inhibitors: cycloheximide protein synthesis inhibition. cell reporter, cycloheximide protein synthesis inhibition counterscreen. max response, %. 300,000 compounds, 12% hits; in the data active means max response mostly above about 13%, no sharp cut-off; inactive means mostly below about 14%; further: read at 38.3 µM for the half of the compounds with a filed dose; 0% is about no effect
Pf growth 48h: P. falciparum growth inhibition at 48 hours (one generation) | P. falciparum luciferase growth in erythrocytes, 48 h | Potency, µM (highest dose often 28.7 µM), for inactives: at the highest dose activity change, negative = inhibition, most hits filed as inhibitors | 310,000 compounds, 5.9% hits; further: potency means the concentration at half of the fitted maximal effect; on the % scale 0 is the no-effect control and ±100 the full control effect
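Luciferase-expressing P. falciparum in infected erythrocytes (2% hematocrit, 0.1% parasitemia final) in RPMI 1640/0.5% Albumax were exposed to compound for 48 hours at 37 C, 5% CO2; growth read as luminescence.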
Pf growth 96h: P. falciparum growth inhibition at 96 hours; 320,000 compounds, 6.9% hits; Potency, µM (top dose mostly 28.7 µM), for the others: at the top dose activity change, negative = inhibition, hits mostly inhibitors; P. falciparum luciferase reporter growth, 96 h; AID 504834; further: potency means the concentration at half of the fitted maximal effect; on the % scale 0 is the no-effect control and ±100 the full control effect
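Erythrocytes infected with luciferase-expressing P. falciparum were dispensed at 2% hematocrit and 0.05% parasitemia (final), then incubated with compounds 96 hours at 37 C in 5% CO2. Luminescence after detection reagent addition reported growth.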
NS1 function inh: blocks influenza NS1 protein function | 270,000 compounds, 0.4% hits | Potency, µM (titrated, usually from 46.1 µM), without a hit: at the top dose activity, positive = more growth; calls by dose curve; further: potency means the concentration at half of the fitted maximal effect; actives are rising curves; nearly all actives have a fitted effect of over 50% in size
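OD600 was taken as the measure of yeast growth restored by compound in an NS1-expressing S. cerevisiae strain. Cells had been washed out of glucose medium and diluted 1:100 into galactose -URA medium, pH 6.0.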
FBPA Giardia inh: inhibitors of Giardia lamblia fructose-1,6-bisphosphate aldolase. Potency, µM (series often up to 59.6 µM), for the others: at the highest dose activity, negative = inhibition, hits mostly inhibitors. A8B2U2. purified Giardia FBPA. AID 2451. 290,000 compounds, 0.71% hits; further: potency means the concentration at half of the fitted maximal effect; on the % scale 0 is the no-effect control and ±100 the full control effect; nearly all actives have a fitted effect of over 55% in size
Target sequence (A8B2U2 whole entry, looked up): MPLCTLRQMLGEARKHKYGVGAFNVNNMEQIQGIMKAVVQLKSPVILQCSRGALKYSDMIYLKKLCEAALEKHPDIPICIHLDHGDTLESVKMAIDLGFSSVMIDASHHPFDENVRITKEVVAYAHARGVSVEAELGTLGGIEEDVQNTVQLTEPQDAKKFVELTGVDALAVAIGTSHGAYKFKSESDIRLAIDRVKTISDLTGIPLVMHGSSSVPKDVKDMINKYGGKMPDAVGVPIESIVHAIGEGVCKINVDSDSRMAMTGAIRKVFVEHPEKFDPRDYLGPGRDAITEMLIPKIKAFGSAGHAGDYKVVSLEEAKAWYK
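Giardia FBPA (40 nM reagent) was preincubated 10 min at RT with compound (up to 57.5 uM final), then substrate plus GAPDH/TPI/NAD/arsenate coupling system with diaphorase/resazurin was added; resorufin fluorescence (525/598 nm) was read after 20 min.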
Shiga toxin inh: Shiga toxin inhibition; Vero cells, Shiga toxin protein synthesis inhibition reporter; AID 2315; inhibition, % at 38.7 µM; 290,000 compounds, 9.2% hits; in the data active means inhibition mostly above about 28%, no sharp cut-off; inactive means mostly below about 43%; further: 0% is about no effect
* hit, by the source's call; i = inactive; u = inconclusive; x = no result given; [ ] = another dose, or the depositor's remark. Unless noted, the call rests on the fitted dose curve; in most records, active means well fitted curve in the direction sought with a large enough effect; inconclusive means small, poorly fitted or top-dose-only effect, or another doubt; inactive means no such curve, though single readings can be large; an effect the other way counts as inactive or inconclusive.

SMILES | CHX counter | Pf growth 48h | Pf growth 96h | NS1 function inh | FBPA Giardia inh | Shiga toxin inh
NC1=NC(=O)/C(=C/c2cccc(-c3ccc(S(N)(=O)=O)cc3)c2)S1 | -1 | 39% | 83% | 6% | -1% | -11
O=S(=O)(NNc1cccc(Cl)n1)c1ccc(Cl)cc1 | 3 | 0% | -2% | -24% | u | -9
O=[N+]([O-])c1ccc(-c2ccc(/C=N/Nc3nc(N4CCCCC4)nc(N4CCCCC4)n3)o2)cc1 | -1 | u | -60% | -3% | 0% | -24
O=C(NCCCN1CCOCC1)c1cccc(S(=O)(=O)Nc2cc(Cl)ccc2Cl)c1 | -2 | 57% | 29% | 1% | 20% | -2
O=C(/C=C\Nc1ccc(S(=O)(=O)Nc2ncccn2)cc1)c1ccccc1 | 51* | 18% | 32% | 0% | 7% | 142*
CC(C)OC(=O)c1cccnc1N1CCN(c2cccc(Cl)c2)CC1 | -1 | u | -15% | -9% | -2% | 20
CCOc1ccc(CNC(=O)CCS(=O)(=O)Cc2ccccc2C)cc1OC | -5 | u | 9.3µM* | x | 0% | -5
CCCCCC(=O)CC[C@@H]1[C@@H](C/C=C\CCCC(=O)O)[C@@H](O)C[C@H]1O | x | x | x | x | 1% | x
COc1ccc(CCN(C)C(=O)COc2ccc(N(C)S(=O)(=O)c3ccc(C)cc3)cc2)cc1OC | x | 9.3µM* | 10µM* | x | x | x
CCCOc1ccc(-c2c(=O)n(O)c3ccccc3[n+]2[O-])cc1 | 29* | 31% | 0% | -63% | -20% | x
CCOC(=O)c1csc(NC(=O)c2cccs2)n1 | 33* | 109% | 67% | -10% | -9% | 103*
CCn1c(SCc2cccc(OC)c2)nc2ccccc2c1=O | 2 | -28% | u | -52% | -1% | -2
CCn1cc(C(=O)NCCCO)c(=O)c2cc(F)c(N3CCN(C)CC3)cc21 | -5 | 5% | u | 4% | -14% | -5
O=C(CSc1nnc(-c2ccccc2F)o1)Nc1ccc(N2CCOCC2)cc1 | x | 24% | 5% | x | x | x
CCn1nc(C)c(CN2CCCC(C(=O)c3cccc(OC(C)C)c3)C2)c1C (centres undefined) | -2 | -22% | 20% | 7% | 0% | -24
O=C(N/N=C/c1ccoc1)c1ccccc1O | 29* | -22% | 93% | 1% | x | 32
O=C(Nc1ccc(Cl)c(Cl)c1)Nc1nc(-c2ccccc2)cs1 | -3 | u | 2.3µM* | -2% | 5% | -1
COc1ccc(C(c2nnnn2CCc2ccccc2)N2CCN(C3CCCC3)CC2)cc1 (centres undefined) | 42* | 8% | -5%[5.75 µM] | -5% | 2% | 60*
O=C(Nc1nc2ccccc2s1)NC1CCCCC1 | 40* | -8% | u | -6% | 0% | 125*
COc1ccc(C2C(C(C)=O)=C(O)C(=O)N2CCO)c(OC)c1 (centres undefined) | -4 | 5% | 12µM* | -2% | -4% | -15
COC(=O)NC(/C(C(=O)OC)=C(\C)NCc1ccccc1)c1cccc(F)c1 (centres undefined) | x | x | x | x | -5%[12.9 µM] | x
O=c1cc(CN2CCN(C/C=C/c3ccccc3)CC2)c2cc(O)c(-c3ccccc3)cc2o1 | -2 | 0.93µM* | 1µM* | 15% | -8% | -9
CCOc1ccc(NC(=O)CN2CCCC2c2cccs2)cc1S(=O)(=O)N1CCCC1 (centres undefined) | x | 12µM* | 15µM* | x | x | x
O=C(c1cc(-c2ccccc2)nn1-c1ccccc1)N1CCN(S(=O)(=O)c2cccc(F)c2)CC1 | x | 6% | u | x | x | x
CC(C)(C)[C@H]1C=C(C(N)=O)O[C@@H](OCc2ccc(CO)cc2)C1 | 13* | 0% | 0% | -1% | -8% | 40
SMILES | CHX counter | Pf growth 48h | Pf growth 96h | NS1 function inh | FBPA Giardia inh | Shiga toxin inh
O=C(O)CCCN1C(=O)/C(=C/c2ccc(-c3nc4ccccc4s3)o2)SC1=S | 10 | -2% | 12% | 18% | -22% | 22
S=C=Nc1cccc(C2(N3CCCCC3)CCCCC2)c1 | x | 2.6µM* | 1.7µM* | x | 2% | x
CCn1c(=O)c([N+](=O)[O-])c(N2CCOCC2)c2ccccc21 | -4 | 8% | 10µM* | 18% | 10% | -5
CC(Oc1ccc(Br)cc1)C(=O)Nc1cc(S(=O)(=O)N2CCOCC2)ccc1N1CCCC1 (centres undefined) | x | u | 13µM* | x | x | x
CN(C)CC1CCCCC1C1(O)c2ccccc2CSc2sccc21 (centres undefined) | -7 | 9.3µM* | u | 12% | 4% | -34
CCOC(=O)Nc1ccc2c(c1)OCO2 | 45* | 42% | u | -4% | 3% | 66
O=C(CCS(=O)(=O)c1cccs1)NC1CCCCCC1 | 31* | 89% | u | 0% | 4% | 115*
CCOc1cc(CNC(C)C(O)c2ccccc2)cc(Cl)c1OCC (centres undefined) | -2 | 1.5µM* | u | 6% | -2% | 2
CC(=O)NN1C(=O)c2ccccc2NC1c1ccco1 (centres undefined) | 11 | 1% | u | x | 6% | 17
COc1ccc(NC(=O)CCn2c(=O)c3cccn3c3ccccc32)c(OC)c1 | -7 | u | 12µM* | 3% | x | -3
CC1SC(=Nc2ccccc2)N(S(=O)(=O)c2ccccc2)C1=O (centres undefined) | -4 | -13% | 17% | 15% | 0% | -11
CC(=O)[C@H]1CC[C@@H]2[C@H]3CC=C4C[C@@H](O)CC[C@]4(C)[C@H]3CC[C@]12C | x | x | x | x | 3%[21.7 µM] | x
O=C(Cn1c(C(F)(F)F)nc2ccccc21)c1ccc(F)cc1 | -4 | -10% | -7% | -3% | 1% | -16
COC(=O)c1c(C)[nH]c(O)c1C=Nc1ccc(C#N)cc1 | 8 | 34%[1.15 µM] | 65%[1.15 µM] | -11% | 16µM* | 2
Cc1cccc(NCc2ccccc2O)n1 | 5 | u | -21% | -5% | 5% | 22
O=C(Nc1cccnc1)c1ccc(Br)c(S(=O)(=O)N2CCCC2)c1 | 3 | 13µM* | u | -2% | x | 10
C=CCc1cccc2cc(C(=O)OCC(=O)c3ccccc3)c(=O)oc12 | -4 | 12% | x | 1% | 6% | -22
Cc1nc(NC(=O)c2ccccc2)sc1-c1csc(Nc2ccc(Cl)cc2Cl)n1 | 15 | 10µM* | 3.3µM* | 15% | -12% | 56
CCOc1ccc(-c2nnn(CC(=O)NCc3ccco3)n2)cc1 | 26* | 29% | u | -9% | 1% | 28
O=C(Nc1cccnc1)c1ccc2c(c1)C(=O)N(Cc1cccnc1)C2=O | -3 | 3% | 9.3µM* | -6% | 3% | -6
